# Source: PubChem BioAssay (NCI)
# Compounds without any hit were thinned out: in the full panel of roughly 83,000, 20% have a hit.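 Method: cells in 96-well plates; compound added at one concentration; 48 h incubation; percent growth measured; values under 10 scored active.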 A number with no mark means an inactive call. Calls of active or inactive are those of the source.
# Experiments:
# Test in all cases: NCI-60 one-dose screen, 48 h (100 = growth as untreated, 0 = no growth, -100 = all killed)
# Details in all cases: 10 µM unless noted
# NCI-H23 lung = test system: NCI-H23 lung
# NCI-H226 lung = test system: NCI-H226 lung
# NCI-H322M lung = test system: NCI-H322M lung
# HOP-62 NSCLC = test system: HOP-62 NSCLC
# NCI-H460 lung = test system: NCI-H460 lung
# HOP-92 NSCLC = test system: HOP-92 NSCLC
# NCI-H522 lung = test system: NCI-H522 lung
# A549/ATCC NSCLC = test system: A549/ATCC NSCLC
# 786-0 renal = test system: 786-0 renal
# DU-145 prostate = test system: DU-145 prostate
# K-562 leukemia = test system: K-562 leukemia
# MALME-3M melanoma = test system: MALME-3M melanoma
# MDA-MB-231 breast = test system: MDA-MB-231 breast
# RXF 393 renal = test system: RXF 393 renal
# SF-268 CNS = test system: SF-268 CNS
# SF-295 CNS = test system: SF-295 CNS
# SF-539 CNS = test system: SF-539 CNS
# UACC-257 melanoma = test system: UACC-257 melanoma
# COLO 205 colon = test system: COLO 205 colon
# M14 melanoma = test system: M14 melanoma
SMILES,growth (NCI-H23 lung),growth (NCI-H226 lung) [%],growth (NCI-H322M lung),growth (HOP-62 NSCLC),growth (NCI-H460 lung),growth (HOP-92 NSCLC),growth (NCI-H522 lung),growth (A549/ATCC NSCLC),growth (786-0 renal),growth (DU-145 prostate) [%],growth (K-562 leukemia),growth (MALME-3M melanoma),growth (MDA-MB-231 breast),growth (RXF 393 renal),growth (SF-268 CNS),growth (SF-295 CNS),growth (SF-539 CNS),growth (UACC-257 melanoma),growth (COLO 205 colon),growth (M14 melanoma)
COc1ccc(/C=C/C(=O)c2ccc(NC(=O)CSc3nnc(-c4ccc(OC)c(OC)c4)n3-c3ccccc3)cc2)cc1,21.3%,80.7,99.1%,48.5%,91.3%,52.7%,-60.9% (active),80%,-67% (active),40.8,8.42% (active),-75% (active),1.36% (active),94.4%,80.6%,91.4%,87.5%,90%,–,–
Cn1nc(C(F)(F)F)c(-c2cc(C(F)(F)F)cc(C(F)(F)F)c2)c1-c1ccc(OCc2ccc(Cl)cc2)cc1O,0.56% (active),13.9,5.67% (active),-9.87% (active),-10.4% (active),-20.1% (active),-9.19% (active),10.5%,2.41% (active),20.6,1.63% (active),-15.9% (active),-31.5% (active),-14.5% (active),16.6%,-22.6% (active),2.13% (active),-7.16% (active),-90.7% (active),6.3% (active)
COc1cc(C2CC(c3ccc(Nc4nc(NCCO)nc(NCCO)n4)cc3)=NN2c2cc(Cl)cc(Cl)c2)cc(OC)c1OC (stereo not given),4.73% (active),106,11.9%,14.4%,-24.5% (active),89.9%,25.1%,0.449% (active),-17.5% (active),12.8,2.02% (active),-66.3% (active),-19.2% (active),-42.5% (active),-33.3% (active),6.18% (active),-61.3% (active),13.2%,35%,-14.3% (active)
[2H]c1nc(Nc2ncc3cc(C(=O)N(C)C)n(C4CCCC4)c3n2)c([2H])c([2H])c1N1C([2H])([2H])C([2H])([2H])NC([2H])([2H])C1([2H])[2H],67.1%,74.6,71.5%,52.3%,59.1%,65.8%,61.8%,45%,52.9%,88.4,53.2%,62.4%,51%,62.9%,75.3%,72.1%,71.5%,60%,–,70.7%
COc1ccc(/C=C/C(=O)Nc2ncnc3nc[nH]c23)cc1,97.7%,104,101%,109%,99.2%,106%,81.1%,92.9%,95.6%,92.1,81.2%,96.4%,109%,95.4%,93.5%,107%,100%,100%,–,87.8%
O=C1NN(c2ccccc2)C(c2ccc3c(c2)OCO3)N2CCC[C@@H]12 (stereo not given in full),88.2%,105,88.3%,91.4%,106%,107%,70.1%,97.9%,98.2%,101,93.8%,94.9%,105%,117%,94%,103%,111%,99.2%,–,96.6%
CCCCC1=c2c([nH]c3ccc(OC)cc23)=NC2C=CC=NC12 (stereo not given),81.4%,89.3,86.1%,90.8%,80.7%,103%,83.8%,103%,110%,98.8,72.1%,108%,79.9%,92.8%,93.1%,106%,93.7%,126%,106%,101%
